A number with no mark means an inactive call. Results filed as inconclusive are left out. A call without a number means that no potency is given here. Active and inactive are the calls of the source. Unless noted, calls come from the whole dose curve; as a rule, active = well fitted curve in the direction sought with a large enough effect in the repeat runs; inconclusive = weak or mixed curves; inactive = no such curve, though single readings can be large; an effect the other way counts as inactive or inconclusive.
What was measured:
[1] = qHTS assay to identify small molecule antagonists of the estrogen related receptor (ERR) signaling pathway from Tox21 library - cell viability counter screen (AID 1224834); note: nearly all actives have a fitted effect of over 30% in size
Method in brief: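 ERR reporter cells, 2,000 per well, rested 6 h, then exposed to compound in DMSO for 17.5 hours at 37 C. Viability read as fluorescence after 30 min with CellTiter-Fluor.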

[2] = target: Luciferin 4-monooxygenase (Photinus pyralis) (UniProt P08659); assay: qHTS assay to identify small molecule inhibitors of firefly luciferase (AID 1224835); note: nearly all actives have a fitted effect of over 25% in size
Sequence of Luciferin 4-monooxygenase (Photinus pyralis) (P08659 whole entry, looked up): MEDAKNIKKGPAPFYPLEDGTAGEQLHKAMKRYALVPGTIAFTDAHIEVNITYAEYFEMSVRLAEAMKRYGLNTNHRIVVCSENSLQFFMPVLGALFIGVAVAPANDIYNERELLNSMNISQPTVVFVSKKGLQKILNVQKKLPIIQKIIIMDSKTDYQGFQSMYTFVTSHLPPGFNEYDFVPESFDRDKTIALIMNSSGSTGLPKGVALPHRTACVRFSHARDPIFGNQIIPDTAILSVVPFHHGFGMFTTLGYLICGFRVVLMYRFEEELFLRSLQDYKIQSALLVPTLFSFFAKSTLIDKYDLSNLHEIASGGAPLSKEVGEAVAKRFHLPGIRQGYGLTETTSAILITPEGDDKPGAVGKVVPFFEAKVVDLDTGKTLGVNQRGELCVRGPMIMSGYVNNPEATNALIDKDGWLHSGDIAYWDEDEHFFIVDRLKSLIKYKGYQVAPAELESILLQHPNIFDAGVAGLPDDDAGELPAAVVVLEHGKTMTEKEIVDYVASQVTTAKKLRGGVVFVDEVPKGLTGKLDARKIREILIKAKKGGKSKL
Method in brief: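 Inhibition of purified Photinus luciferase is measured by luminescence. Substrate levels (D-luciferin, ATP) sit at their KM values. Each compound is tested in a concentration series.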

[3] = qHTS assay to identify small molecule agonists of the constitutive androstane receptor (CAR) signaling pathway - cell viability counter screen (AID 1224836); note: nearly all actives have a fitted effect of over 45% in size
Method in brief: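 Fluorescence from CellTiter-Fluor indicates live cells after 23 h exposure. The human hepatoma line expresses hCAR and a CYP2B6-2.2kb reporter. Incubation medium contains 0.75 uM PK11195 (final).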

[4] = qHTS assay to identify small molecule antagonists of the constitutive androstane receptor (CAR) signaling pathway - cell viability counter screen (AID 1224837); note: nearly all actives have a fitted effect of over 45% in size
Method in brief: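 HepG2 cells stably carrying hCAR and CYP2B6-2.2kb reporter, stimulated with 50 nM CITCO and compounds at 15 concentrations for 23 h at 37 C. Viability measured by CellTiter-Fluor fluorescence.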

[5] = target: Nuclear receptor subfamily 1 group I member 3 (Homo sapiens) (UniProt Q14994); assay: qHTS assay to identify small molecule antagonists of the constitutive androstane receptor (CAR) signaling pathway (AID 1224838); note: nearly all actives have a fitted effect of over 40% in size
Sequence of Nuclear receptor subfamily 1 group I member 3 (Homo sapiens) (Q14994 whole entry, looked up): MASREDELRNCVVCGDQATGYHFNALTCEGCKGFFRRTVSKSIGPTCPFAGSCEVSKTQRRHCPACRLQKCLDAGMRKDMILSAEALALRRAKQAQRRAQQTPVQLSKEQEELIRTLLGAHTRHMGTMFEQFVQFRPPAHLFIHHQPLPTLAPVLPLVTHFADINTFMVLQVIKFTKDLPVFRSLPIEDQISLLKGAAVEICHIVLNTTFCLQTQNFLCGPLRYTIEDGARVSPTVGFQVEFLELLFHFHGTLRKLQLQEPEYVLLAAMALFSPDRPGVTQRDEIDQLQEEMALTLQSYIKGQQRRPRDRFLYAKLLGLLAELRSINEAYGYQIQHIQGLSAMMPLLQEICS
Method in brief: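 HepG2 cells stably carrying hCAR and a CYP2B6-2.2kb luciferase reporter, seeded 4 hrs before compound (15 concentrations). Stimulated with 50 nM CITCO for 24 hr at 37 C. ONE-Glo luminescence read after 30 min at room temperature.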

[6] = target: Nuclear receptor subfamily 1 group I member 3 (Homo sapiens) (UniProt Q14994); assay: qHTS assay to identify small molecule agonists of the constitutive androstane receptor (CAR) signaling pathway (AID 1224839); note: nearly all actives have a fitted effect of over 15% in size; note: potency is the fitted concentration of half-maximal effect
Method in brief: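 Stable hCAR/CYP2B6-2.2kb HepG2 line in DMEM with 10% FBS; compounds (15 concentrations) and 0.75 uM PK11195 final, 24 h at 37 C/5% CO2, then ONE-Glo luminescence after 30 min.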

[7] = qHTS assay to identify small molecule antagonists of the estrogen related receptor signaling pathway with the pleiotropic PPARgamma coactivator (PGC) from Tox21 10K library - cell viability counter screen (AID 1224840; active = well fitted cell-killing curve with a large enough effect in the repeat runs, not every such curve was filed as active; note: nearly all actives have a fitted effect of over 40% in size)
Method in brief: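 PGC/ERR cells (2,000/well) plated 6 h, then compound-treated for 17.5 h at 37 C. Viability measured by CellTiter-Fluor fluorescence after 30 min at 37 C, multiplexed with the pathway assay.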

[8] = qHTS assay to identify small molecule antagonists of the estrogen related receptor signaling pathway with the pleiotropic PPARgamma coactivator (PGC) from Tox21 10K library (AID 1224841; call rule not given here; note: actives are mostly falling curves and most rising ones were filed inactive; nearly all actives have a fitted effect of over 50% in size)
Method in brief: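 PGC/ERR cell line, 2,000 cells/well, pre-incubated 6 hours at 37 C, then exposed to compounds for 18 hours at 37 C; luciferase read with One-Glo luminescence after 30 min at room temperature.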

[9] = qHTS assay to identify small molecule agonists of the estrogen related receptor signaling pathway with the pleiotropic PPARgamma coactivator (PGC) from Tox21 10K library (AID 1224842); note: nearly all actives have a fitted effect of over 15% in size
Method in brief: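 Luminescence from One-Glo (30 min, room temperature) measured after PGC/ERR cells had 18 h at 37 C with pinned compound (23 nL in DMSO). Cells had been seeded at 2,000 per well and pre-incubated 6 h.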

[10] = target: Thyrotropin receptor (Homo sapiens) (UniProt P16473); assay: qHTS assay to identify small molecule agonists of the thyroid stimulating hormone receptor (TSHR) signaling pathway (AID 1224843; calls by dose curve; note: nearly all actives have a fitted effect of over 45% in size)
Sequence of Thyrotropin receptor (Homo sapiens) (P16473 whole entry, looked up): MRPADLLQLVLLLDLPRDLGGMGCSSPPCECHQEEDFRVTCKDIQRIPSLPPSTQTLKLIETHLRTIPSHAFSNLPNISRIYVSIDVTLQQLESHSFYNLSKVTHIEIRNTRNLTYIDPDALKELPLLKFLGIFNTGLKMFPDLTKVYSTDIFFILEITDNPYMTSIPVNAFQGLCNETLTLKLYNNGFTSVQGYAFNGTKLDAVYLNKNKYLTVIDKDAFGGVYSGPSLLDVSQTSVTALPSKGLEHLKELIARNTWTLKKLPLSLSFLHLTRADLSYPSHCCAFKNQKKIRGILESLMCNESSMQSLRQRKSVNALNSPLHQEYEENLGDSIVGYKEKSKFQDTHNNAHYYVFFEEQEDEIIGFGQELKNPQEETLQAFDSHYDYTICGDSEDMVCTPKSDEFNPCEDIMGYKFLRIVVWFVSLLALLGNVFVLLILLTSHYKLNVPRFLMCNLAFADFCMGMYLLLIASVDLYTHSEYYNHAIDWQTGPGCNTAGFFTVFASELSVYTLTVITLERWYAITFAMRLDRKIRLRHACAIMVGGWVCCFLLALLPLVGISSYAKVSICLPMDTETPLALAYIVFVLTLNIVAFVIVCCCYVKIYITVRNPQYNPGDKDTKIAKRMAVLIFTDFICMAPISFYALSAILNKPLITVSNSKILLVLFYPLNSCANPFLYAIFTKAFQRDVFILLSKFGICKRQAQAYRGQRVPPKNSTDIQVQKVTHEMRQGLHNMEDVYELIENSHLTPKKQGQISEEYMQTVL
Method in brief: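 HEK293 cells stably bearing the thyrotropin receptor were plated at 800 cells/well and challenged with compound (30 min, RT). Accumulated cAMP was quantified via cAMP-d2 competing for cryptate-tagged antibody.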

[11] = qHTS assay to identify small molecule agonists of the hypoxia (HIF-1) signaling pathway - cell viability counter screen (AID 1224844; calls by dose curve; note: nearly all actives have a fitted effect of over 50% in size)
Method in brief: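 HRE-bla ME-180 cells, 2,000/well in 0.5% dialyzed FBS medium, treated 17 h at 37C with compounds. Viability read in the same wells as the bla reporter, by CellTiter-Glo luminescence after 30 min at room temperature.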

[12] = qHTS assay to identify small molecule agonists of H2AX (AID 1224845; active = well fitted activation curve with a large enough effect in the signal ratio in the repeat runs, not every such curve was filed as active; the % refers to the signal ratio)
Method in brief: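 Phospho-H2AX Ser139 measured by HTRF (ex 320 nm; em 665 and 620 nm) after 24 hr antibody incubation. Compounds, 15 concentrations, 0.76% DMSO, were applied to CHO-K1 cells for 3hr at 37C before lysis.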

[13] = qHTS assay to identify small molecule agonists of the hypoxia (HIF-1) signaling pathway (AID 1224846; active = well fitted activation curve with a large enough effect in the signal ratio in the repeat runs, not every such curve was filed as active; the % refers to the signal ratio)
Method in brief: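 HRE-bla ME-180 beta-lactamase reporter cells in medium with 0.5% dialyzed FBS, pre-incubated 5 h then exposed to compounds 17 h at 37C, 5% CO2; reporter induction read with CCF4-AM FRET substrate.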

[14] = qHTS assay to identify small molecule agonists of H2AX - cell viability counter screen (AID 1224847; calls by dose curve; note: top concentration of the series differs between compounds; nearly all actives have a fitted effect of over 30% in size)
Method in brief: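 Viability of CHO-K1 (wild type) cells after 3 hr compound exposure was measured by CellTiter-Glo luminescence.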

[15] = qHTS assay to identify small molecule antagonists of the estrogen related receptor (ERR) signaling pathway from Tox21 library (AID 1224848); note: nearly all actives have a fitted effect of over 50% in size
Method in brief: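 Reading was by luminescence 30 min after ONE-Glo addition. Before that, ERR cells at 2,000 per well had rested 6 h at 37 C/5% CO2 and then received pin-tooled compounds in DMSO for 18 h at 37 C.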

[16] = qHTS assay to identify small molecule agonists of the estrogen related receptor (ERR) signaling pathway from Tox21 library (AID 1224849; calls by dose curve; note: nearly all actives have a fitted effect of over 15% in size); settings: ERR reporter cell line, ONE-Glo luciferase, 18 h; at 92.4 µM (top of the series) unless noted
Method in brief: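 ERR reporter cells (NTP line) pre-incubated 6 hours at 37 C, then exposed to compounds for 18 hours at 37 C. ONE-Glo luciferase luminescence was read after 30 minutes at room temperature.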

[17] = qHTS RealTime-Glo MT Cell Viability Assay in HepG2 cells - 24 hour (AID 1224867); note: nearly all actives have a fitted effect of over 50% in size
Method in brief: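 HepG2 cells were seeded at 600 cells/well together with NanoLuc luciferase and a cell-permeant prosubstrate, preincubated 5 h at 37 C/5% CO2, then pin-dosed with compounds in DMSO. Nonlytic luminescence from viable cells was read at each time point.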

[18] = qHTS RealTime-Glo MT Cell Viability Assay in HEK293 cells - 32 hour (AID 1224868)
Method in brief: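 HEK293 cells were seeded at 600 cells/well together with NanoLuc luciferase and cell-permeant prosubstrate, preincubated 5 h at 37 C/5% CO2, then given compound in DMSO by pintool. Luminescence from viable-cell prosubstrate reduction was read repeatedly over 40 h.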

[19] = A CellTox Green Cytotoxicity Assay to monitor cytotoxicity in HEK293 cells - 0 hour (AID 1224869); note: nearly all actives have a fitted effect of over 50% in size
Method in brief: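 HEK293 cells, 600/well, were preincubated 5 hours and then exposed to compounds at 37 C for up to 40 hours. A cell-impermeant cyanine dye staining dead-cell DNA was read by fluorescence at 0, 8, 16, 24, 32 and 40 h time points.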

[20] = qHTS RealTime-Glo MT Cell Viability Assay in HepG2 cells - 40 hour (AID 1224870); note: nearly all actives have a fitted effect of over 50% in size
Method in brief: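 Real-time viability: cells seeded at 600 per well together with NanoLuc and cell-permeant prosubstrate, compounds added after 5 h incubation. Luminescence tracked at 0, 8, 16, 24, 32 and 40 h of exposure.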

SMILES | Potency [1] | Potency [2] | Potency [3] | Potency [4] | Potency [5] | Potency [6] | Potency [7] | Potency [8] | outcome [9] | Potency [10] | Potency [11] | Potency [12] | outcome [13] | Potency [14] | Potency [15] | activity change, positive = activation [16] | Potency [17] | Potency [18] | Potency [19] | Potency [20]
CCC(C)n1c(=O)[nH]c(C)c(Br)c1=O (configuration not stated) | inactive | inactive | inactive | inactive | inactive | inactive | inactive | inactive | inactive | inactive | inactive | inactive | inactive | inactive | inactive | -4.95% | inactive | inactive | inactive | inactive
CC(=O)CCc1ccc2c(c1)OCO2 | inactive | inactive | inactive | inactive | inactive | inactive | inactive | inactive | inactive | inactive | inactive | inactive | inactive | inactive | – | -0.0233% | inactive | inactive | inactive | inactive
CC(C(O)c1ccccc1)N(C)C/C=C/c1ccccc1 (configuration not stated) | inactive | inactive | inactive | inactive | inactive | inactive | inactive | – | – | inactive | inactive | inactive | inactive | – | – | – | inactive | – | inactive | inactive
CCOP(=O)(N=C1SCCS1)OCC | inactive | inactive | inactive | inactive | inactive | inactive | inactive | – | – | inactive | inactive | inactive | inactive | inactive | – | – | inactive | inactive | inactive | inactive
Cc1cc(C)nc(Nc2ccccc2)n1 | inactive | inactive | inactive | inactive | inactive | 61.1 µM (active) | inactive | inactive | inactive | inactive | inactive | inactive | inactive | inactive | – | – | inactive | inactive | inactive | inactive
CCC(Cl)[N+](=O)[O-] (configuration not stated) | inactive | inactive | inactive | inactive | inactive | inactive | inactive | inactive | inactive | inactive | inactive | inactive | inactive | inactive | – | -7.71% | inactive | inactive | – | inactive
N#CCBr | inactive | inactive | inactive | inactive | inactive | inactive | inactive | inactive | inactive | – | inactive | inactive | inactive | inactive | inactive | 0.914% | inactive | inactive | – | inactive
N#Cc1c(Cl)cccc1Cl | inactive | inactive | inactive | inactive | inactive | inactive | inactive | inactive | inactive | – | inactive | inactive | inactive | inactive | – | 7.33% | inactive | inactive | inactive | –
COc1cc(OC)nc(Sc2cccc(Cl)c2C(=O)O)n1 | inactive | inactive | inactive | inactive | inactive | inactive | inactive | inactive | inactive | inactive | inactive | inactive | inactive | inactive | – | 0.33% | inactive | inactive | – | inactive
CC(=O)[C@H]1CC[C@H]2[C@@H]3CC[C@H]4C[C@H](O)CC[C@]4(C)[C@H]3C(=O)C[C@]12C | inactive | inactive | inactive | inactive | inactive | inactive | inactive | – | inactive | – | – | inactive | – | inactive | – | -14.9% [at 42.5 µM] | inactive | – | inactive | inactive
CC1(C)C(=O)NC(=O)NC1=O | inactive | inactive | inactive | inactive | inactive | inactive | inactive | inactive | inactive | inactive | inactive | inactive | inactive | inactive | – | -0.272% | inactive | inactive | inactive | inactive
CCOc1nc(C(Cl)(Cl)Cl)ns1 | inactive | inactive | inactive | inactive | inactive | inactive | inactive | inactive | inactive | inactive | – | inactive | inactive | inactive | – | -11.7% | inactive | inactive | inactive | inactive
O=NN1CCN(N=O)CC1 | inactive | inactive | inactive | inactive | inactive | inactive | inactive | inactive | inactive | – | inactive | inactive | inactive | inactive | inactive | 3% | inactive | inactive | – | inactive
[As]#[In] | inactive | inactive | inactive | inactive | inactive | inactive | inactive | inactive | inactive | inactive | inactive | inactive | inactive | inactive | inactive | 0.493% | inactive | – | inactive | inactive
O=C(N[C@H]1CN2CCC1CC2)c1cc2ccoc2cn1 | inactive | inactive | inactive | inactive | inactive | inactive | inactive | – | – | inactive | inactive | inactive | inactive | inactive | – | – | inactive | inactive | inactive | inactive
